For nine compounds, growth results are on record in PubChem BioAssay (NCI).

Test systems include SR leukemia; RPMI-8226 leukemia; OVCAR-8 ovarian; OVCAR-5 ovarian; OVCAR-4 ovarian; SK-OV-3 ovarian; IGROV1 ovarian; OVCAR-3 ovarian; HS 578T breast; NCI/ADR-RES ovarian; T-47D breast; BT-549 breast; MDA-MB-435 melanoma; SW-620 colon; MCF7 breast; HCT-116 colon; HCC-2998 colon; KM12 colon.
What all share (assay): NCI-60 one-dose screen, 48 h (100 = growth as untreated, 0 = no growth, -100 = all killed)
Details in all cases: 10 µM unless noted

The panel holds about 83,000 compounds, 20% with a hit somewhere; the sample as a whole holds those more often.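 Step 1: grow cells in 96-well plates. Step 2: add test compound at a single concentration. Step 3: incubate 48 h. Step 4: record percent growth.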 Values without a mark were called inactive. Active and inactive are the calls of the source. How the source made its calls: active means growth percent below 10; inactive means the rest.

In the case of `C/C(Nc1ccc(Cl)c(Cl)c1)=C1\CCOC1=O`, the growth is 83.6% with SR leukemia; 61.3% in the test with RPMI-8226 leukemia; 102% in the test on OVCAR-8 ovarian; 87.5% in the test on OVCAR-5 ovarian; 72.4% with OVCAR-4 ovarian; 121% in the test on SK-OV-3 ovarian. The growth in the test with IGROV1 ovarian was 83.8%; with OVCAR-3 ovarian, 100%; in the test with HS 578T breast, 98%; with NCI/ADR-RES ovarian it was 86.7%; in the test with T-47D breast, 86.6%; with BT-549 breast it was 87.2%. The growth with MDA-MB-435 melanoma is 82.5%; in the test with SW-620 colon, 111%; with MCF7 breast, 96.1%; in the test with HCT-116 colon, 80.7%; in the test on HCC-2998 colon it was 90.3%; in the test with KM12 colon, 96.2%.
`CCN(CC)c1nc(SCc2ccccc2Cl)ncc1C`: the growth in the test with SR leukemia was 95.6%; with RPMI-8226 leukemia, 93.5%; in the test on OVCAR-8 ovarian, 104%; with OVCAR-5 ovarian, 119%; in the test on OVCAR-4 ovarian it was 101%; in the test on SK-OV-3 ovarian, 113%. Also, the growth is 109% with IGROV1 ovarian; 109% in the test on OVCAR-3 ovarian; 124% in the test on HS 578T breast; 92.2% with NCI/ADR-RES ovarian; 86.3% in the test on T-47D breast; 134% in the test on BT-549 breast. The growth in the test with MDA-MB-435 melanoma is 108%; in the test with SW-620 colon, 105%; in the test with MCF7 breast, 106%; in the test with HCT-116 colon it was 94.2%; in the test with HCC-2998 colon, 106%; with KM12 colon, 108%.
As for `O=C(CI)NC1Oc2ccccc2-c2oc(=O)c(-c3ccccc3)cc21` (configuration not stated), the growth in the test with SR leukemia is -33.5% (active); in the test with RPMI-8226 leukemia it was -49.4% (active); in the test with OVCAR-8 ovarian, -27.9% (active); with OVCAR-5 ovarian, 12.8%; in the test with OVCAR-4 ovarian, -40.3% (active); with SK-OV-3 ovarian, 103%. Also, the growth in the test with IGROV1 ovarian was -59% (active); in the test with OVCAR-3 ovarian, -95.1% (active); in the test with HS 578T breast it was 44.3%; with NCI/ADR-RES ovarian, 36.7%; with T-47D breast, -42.4% (active); with BT-549 breast, -55.7% (active). Further, the growth in the test with MDA-MB-435 melanoma is 17.9%; in the test with SW-620 colon, -48.3% (active); in the test with MCF7 breast, -53.3% (active); with HCT-116 colon it was -37.5% (active); in the test with HCC-2998 colon, 78.2%; in the test with KM12 colon it was 2.37% (active).
In the case of `O=C1Nc2ccc(I)cc2C1=O`, the growth with SR leukemia was 100%; in the test on RPMI-8226 leukemia it was 144%; in the test with OVCAR-8 ovarian, 90.7%; in the test with OVCAR-5 ovarian, 98.6%; with OVCAR-4 ovarian it was 101%; in the test with SK-OV-3 ovarian it was 108%. Moreover, the growth with IGROV1 ovarian is 46.6%; with OVCAR-3 ovarian, 74.7%; in the test on HS 578T breast, 97.8%; in the test with NCI/ADR-RES ovarian, 97.2%; in the test on T-47D breast, 106%; in the test with BT-549 breast, 80.1%. The growth in the test with MDA-MB-435 melanoma is 103%; in the test on SW-620 colon it was 65.2%; in the test on MCF7 breast it was 71.5%; in the test with HCT-116 colon, 71.8%; in the test on HCC-2998 colon, 62.9%; in the test with KM12 colon it was 82.8%.
Turning to `O=S(=O)(NCCNc1cc(-c2c(-c3cccc(O)c3)nc3sccn23)ccn1)c1ccc(C(F)(F)F)cc1`, the growth with SR leukemia is 19.6%; with RPMI-8226 leukemia it was 30.3%; in the test on OVCAR-8 ovarian, 28.4%; in the test with OVCAR-5 ovarian it was 93.5%; in the test on OVCAR-4 ovarian, 22.1%; in the test with SK-OV-3 ovarian, 45.4%. The growth is 36.4% in the test with IGROV1 ovarian; 37.1% in the test with OVCAR-3 ovarian; 42.8% with HS 578T breast; 58% with NCI/ADR-RES ovarian; -1.89% (active) with T-47D breast; 26.6% in the test on BT-549 breast. Besides, the growth in the test with MDA-MB-435 melanoma was 10.7%; with SW-620 colon, 47.3%; in the test with MCF7 breast it was 16.2%; in the test with HCT-116 colon, 26.6%; in the test on HCC-2998 colon, 70.6%; in the test with KM12 colon, 26.7%.
With `Cn1c(-c2ccc(Br)cc2)c(O)c(=O)c2c(F)cccc21`, the growth in the test on SR leukemia is 102%; in the test on RPMI-8226 leukemia, 104%; in the test with OVCAR-8 ovarian, 50.9%; with OVCAR-5 ovarian, 63.8%; with OVCAR-4 ovarian it was 52.1%; in the test with SK-OV-3 ovarian, 46.3%. In addition, the growth was 48.6% with IGROV1 ovarian; 51.7% in the test on OVCAR-3 ovarian; 84.9% in the test with HS 578T breast; 21.8% with NCI/ADR-RES ovarian; 57.7% in the test on T-47D breast; 70.6% with BT-549 breast. The growth was 67.8% in the test on MDA-MB-435 melanoma; 51% in the test on SW-620 colon; 37.1% with MCF7 breast; 35.1% with HCT-116 colon; 64.5% in the test with HCC-2998 colon; 53.3% with KM12 colon.
For `O=C(CN1C(=O)CCC1=O)Nc1ncc(Cc2ccc(F)cc2)s1`, the growth in the test on SR leukemia is 99.9%; in the test on RPMI-8226 leukemia, 105%; in the test on OVCAR-8 ovarian it was 107%; with OVCAR-5 ovarian, 97.3%; in the test with OVCAR-4 ovarian it was 101%; in the test on SK-OV-3 ovarian, 110%. For the same compound, the growth with IGROV1 ovarian was 101%; with OVCAR-3 ovarian it was 103%; in the test with HS 578T breast it was 101%; in the test with NCI/ADR-RES ovarian, 100%; in the test with T-47D breast, 103%; with BT-549 breast, 97.5%. Also, the growth in the test on MDA-MB-435 melanoma was 102%; in the test on SW-620 colon it was 102%; with MCF7 breast, 92.4%; with HCT-116 colon it was 104%; in the test on HCC-2998 colon, 92.5%; in the test with KM12 colon it was 103%.
Take `Cn1c(O)c(C=NCCN=Cc2c(O)n(C)c(=O)n(C)c2=O)c(=O)n(C)c1=O`: the growth is -21.9% (active) with SR leukemia; 80.6% in the test with RPMI-8226 leukemia; 103% in the test on OVCAR-8 ovarian; 83.7% in the test with OVCAR-5 ovarian; 112% in the test with OVCAR-4 ovarian; 107% in the test with SK-OV-3 ovarian. The growth is 106% in the test with IGROV1 ovarian; 102% with OVCAR-3 ovarian; 112% with HS 578T breast; 104% in the test on NCI/ADR-RES ovarian; 96.1% in the test with T-47D breast; 118% with BT-549 breast. In addition, the growth in the test on MDA-MB-435 melanoma was 93.7%; in the test on SW-620 colon, 107%; with MCF7 breast, 108%; with HCT-116 colon, 81.1%; with HCC-2998 colon, 92.2%; in the test on KM12 colon, 98.7%.
Consider `CC1=C(CCC(C)N(C)Cc2ccc(OCCCN3CCCC3)cc2)C(C)(C)CCC1` (configuration not stated), for which the growth was -24.9% (active) with SR leukemia; -14.3% (active) in the test with RPMI-8226 leukemia; 45.7% in the test on OVCAR-8 ovarian; 25.4% with OVCAR-5 ovarian; 60.2% with OVCAR-4 ovarian; 36.5% in the test on SK-OV-3 ovarian. Moreover, the growth was 42.9% with IGROV1 ovarian; 23.6% in the test with OVCAR-3 ovarian; 36.4% in the test with HS 578T breast; 63% with NCI/ADR-RES ovarian; -43.1% (active) in the test on T-47D breast; 55.6% in the test with BT-549 breast. Besides, the growth is -77.9% (active) in the test on MDA-MB-435 melanoma; 21.3% in the test with SW-620 colon; -33.3% (active) with MCF7 breast; 10.7% in the test with HCT-116 colon; -31% (active) with HCC-2998 colon; 27.6% in the test with KM12 colon.
